# Measurements as given in PubChem BioAssay AID2244 (Southern Research Specialized Biocontainment Screening …, 2010).
# Results with a measured potency or affinity are listed apart. Values without a mark were called inactive.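 Rule for the calls: active = viability below 70% at one or more tested concentrations; inactive = viability above 70% at every concentration.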
# Experiment: host cell viability loss, Vero E6 – synthesized analogs, cytotoxicity control for West Nile virus antiviral project, SAR follow-up (AID 2244)
# Details: CellTiter-Glo luminescence, 72 h, stronger effect = lower value; at 40 µM unless noted
row,Compound,minimum viability
1,O=c1c2cc([N+](=O)[O-])ccc2nc2n1CCC2,78.7%
2,Cc1ccc2nc3n(c(=O)c2c1)CCC3,76.4% [at 0.078 µM]
3,Nc1ccc2nc3n(c(=O)c2c1)CCC3,76.6%
4,COc1ccc(-c2csc(N(CCCBr)C(=O)c3ccccc3Cl)n2)cc1,70.2%
5,CC(=O)Nc1ccc2nc3n(c(=O)c2c1)CCC3,79.7% [at 0.625 µM]
6,Cc1cccc2c(=O)n3c(nc12)CCC3,75.1% [at 0.078 µM]
7,COc1cccc(-n2c(SCC(=O)Nc3ccc4c(c3)CCC4)nc3ccccc3c2=O)c1,74.6%
8,CCOC(=O)C1(Cc2ccccc2C(F)(F)F)CCN(C2CCN(C(C)=O)CC2)CC1,87% [at 80 µM]
9,COc1ccc(-c2csc(N(C)C(=O)c3ccccc3Cl)n2)cc1,78.5%
10,O=C(CSc1nc2ccccc2c(=O)n1-c1ccc(F)cc1F)Nc1ccc(N2CCOCC2)cc1,70.7%
11,c1ccc2c(c1)CN1CCCC1=N2,89.1% [at 20 µM]
12,COc1ccccc1NC(=O)CSc1nc2ccccc2c(=O)n1-c1ccc(F)cc1,78.4%
13,CC1(O)c2cc(Br)ccc2N=C2CCCN21 (stereo not given),74.6% [at 0.156 µM]
14,O=[N+]([O-])c1ccc2c(c1)C(O)N1CCCC1=N2 (stereo not given),76.7% [at 0.078 µM]
15,COc1ccc(NC(=O)CSc2nc3ccccc3c(=O)n2-c2ccc(F)cc2)cc1,70.1%
16,CC1CC(C)CN(C(=O)CSc2nc3ccccc3c(=O)n2-c2ccc(F)cc2)C1 (stereo not given),74.6%
17,O=c1c2cccc(Cl)c2nc2n1CCC2,79.7% [at 5 µM]
18,O=c1c2cc(I)ccc2nc2n1CCC2,72.6%
19,Cc1cccc2nc3n(c(=O)c12)CCC3,78.3% [at 0.625 µM]
20,O=c1c2c(F)cccc2nc2n1CCC2,80.3% [at 2.5 µM]
